Reference: PubChem BioAssay AID588674 (Broad Institute, 2011)
The campaign covered roughly 360,000 compounds. About 1,800 (0.5%) were called active.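 How the source made its calls: active means mean inhibition of at least 75% with every replicate also reaching 75%; inconclusive means mean inhibition at least 75% but some replicate below; inactive means mean inhibition below 75%.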 For the sample, actives were picked, then their nearest neighbours and some compounds at random.

Assay: reduction of Shn3 3'UTR firefly luciferase signal, primary screen, Schnurri-3 inhibitor project, cell-based, Clone20 osteoblasts, set 2 (AID 588674);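 further: 0% = median of neutral control wells and 100% = pilot-screen positive control compound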
Conditions: Clone20 osteoblast Shn3 3'UTR firefly luciferase, 24 h; at 12.5 µM; hits give high values

inhibition, active:
O=C(CCl)Nc1ccc(Sc2ccc(NC(=O)CCl)cc2)cc1 96.4%, CCOC(=O)/C(=C\c1ccc([N+](=O)[O-])cc1)C(=O)c1cc(C(C)=O)c(Nc2ccccc2)s1 97.8%, Cc1ccc(NC(=O)CN(C)CC(=O)Nc2cccc(F)c2)cc1[N+](=O)[O-] 90.8%, C[C@@H]1C[C@@H]2O[C@H]2/C=C\C=C\C(=O)Cc2c(Cl)c(O)cc(O)c2C(=O)O1 86.9%, Cc1nc2ccccc2cc1OCc1ccc(F)cc1 85.8%, O=C1C(Cl)=C(Oc2ccccc2)C(=O)c2ccccc21 96.1%, CC[C@H]1CN2CCc3cc(OC)c(OC)cc3[C@@H]2C[C@@H]1C[C@H]1NCCc2cc(OC)c(OC)cc21 94.7%, CSc1nnc(NC(=O)c2nc(S(=O)(=O)Cc3ccc(C)cc3)ncc2Cl)s1 97%, CCCOC(=O)c1[nH]c2c(c1C)C(=O)CC(c1cc(OC)c(OC)c(OC)c1)C2 (stereo unspecified) 83.2%, COc1cccc2sc(N(CCCN(C)C)C(=O)CCS(=O)(=O)c3ccccc3)nc12 97.2%, O=C(CCS(=O)(=O)c1ccccc1)Nc1nc2c(s1)CCCC2 84.1%, CC(C)(CNC(=O)c1ccc(Cl)c(S(=O)(=O)N2CCc3ccccc3C2)c1)N1CCOCC1 82.5%, Cc1ccc(CS(=O)(=O)c2ncc(Cl)c(C(=O)Nc3nnc(C)s3)n2)cc1 98.8%, CC(=O)/C(=N\Nc1ccc(Cl)cc1Cl)Sc1cccc2cccnc12 93%, Cn1c(SCC(=O)N2CCCc3ccccc32)nc2ccccc2c1=O 86.2%

inhibition, inactive:
CC1(C)CC(=O)C=C(c2cccc3c2Oc2ccccc2S3)C1 22.5%, CCOC(=O)C1=CCC(c2ccc(F)cc2)N(S(=O)(=O)c2ccc(C)cc2)C1 (stereo unspecified) 10.7%, COc1ccccc1NC(=O)C(C)OC(=O)c1ccc(-n2cnnn2)cc1 (stereo unspecified) 1.76%, CC(=O)Nc1ccc(N2C(=O)CCC2=O)cc1C -1.51%, O=C(O)CSc1nccn1-c1cccc(Cl)c1 -5.11%, CN(C)S(=O)(=O)c1ccc(C(=O)NCC(C)(C)N2CCOCC2)cc1 23%, COc1ccc(CC(N)c2csc(NC(=O)NC(c3ccccc3)c3ccccc3)n2)cc1 (stereo unspecified) 80.7%, CC1=CC(=O)C=CC1(C)C(Cl)(Cl)Cl (stereo unspecified) 9.05%, COc1cc(SC)ccc1C(=O)NNC(=O)C1COc2ccccc2O1 (stereo unspecified) 4.8%, Cc1onc(-c2ccccc2Cl)c1C(=O)N(Cc1ccc(N(C)C)cc1)C(C)C 15%, COc1cc(C(=O)OCCCN2CCOCC2)cc(OC)c1OC 8.18%, O=C(c1ccc(CS(=O)Cc2ccccc2Cl)o1)N1CCN(c2ccccc2)CC1 (stereo unspecified) -5.18%, Cc1cc(=O)oc2cc(OC(C)C(=O)Nc3ccc(N4CCOCC4)cc3)ccc12 (stereo unspecified) 10%, CCn1nc(C(=O)Nc2ccc(N3CCOCC3)cc2)c2ccccc2c1=O 5.09%, COc1ccccc1N1CCN(/N=C\C(Br)=C\c2ccccc2)CC1 39.8%, COc1cc(C(O)c2nc(-c3cccc(C(=O)O)c3)cs2)ccc1F (stereo unspecified) -16.5%, Cc1ccc(S(=O)(=O)CCC(=O)Nc2nnc(CC(C)C)s2)cc1 -5.29%, Cc1ccc(-c2nn(-c3ccc(F)cc3)cc2C(=O)NCC(c2cccs2)N2CCOCC2)cc1 (stereo unspecified) 13.6%, COc1cccc(CNC(=O)C(=O)NCCC2CCCCN2S(=O)(=O)c2ccc(C)cc2)c1 (stereo unspecified) 13.1%, CC(=O)Nc1cc(-c2cccc(CO)c2)cn2c(-c3cccc(C(F)(F)F)c3)cnc12 10.6%, C[C@H]([C@@H](O)[C@@H](O)[C@@H](C)C(C)(C)C)[C@H]1CC[C@H]2C3CC[C@H]4C[C@H](OS(=O)(=O)O)[C@@H](OS(=O)(=O)O)C[C@]4(C)[C@H]3CC[C@]12C (stereo partly specified) -9.66%, CC1=NNC(=O)C1CCC(=O)N/N=C\c1cccc(Cl)c1 (stereo unspecified) -5.12%, Cc1ccc(S(=O)(=O)N2C[C@]3(O)C[C@@H]4C(=O)N(c5ccccc5)C(=O)[C@@H]4C[C@]3(OC(=O)NC3CC3)C2)cc1 7.81%, Cc1cccc(N2CCN(C(=O)CCS(=O)(=O)c3ccc4c(c3)NC(=O)C(C)S4)CC2)c1C (stereo unspecified) 78.8%, CCCOc1ccc(F)cc1-c1cc(C(=O)Nc2ccc(F)cc2)[nH]n1 20%, CC(=O)Nc1ccc(NC(=O)CC2CCCC2)cc1 -25.4%, O=c1c2ccccc2nc2n1C(CSCc1ccccc1)CS2 (stereo unspecified) 76.2%, COc1ccccc1NC(=S)N1CCN(C(c2ccccc2)c2ccccc2)CC1 13.3%, COc1ccc(/C=C/C(=O)c2c(O)cc(OC)cc2OC)cc1 -43.5%, N#Cc1c(NC(=O)c2ccc(N3CCOCC3)c([N+](=O)[O-])c2)sc2c1CCCC2 12%, Cc1ccc(S(=O)(=O)N(C)C)cc1NC(=O)C1Cc2ccccc2CN1C(=O)c1ccco1 (stereo unspecified) -2.14%, O=C(Cc1ccccc1)NNC(=O)C1CCN(c2ncccn2)CC1 -8.28%, Cc1ccsc1C(=O)N[C@@H](C)c1nnc2ccccn12 1.01%, COC(=O)C1CCN(C(=O)NC2CC(=O)N(c3ccc4c(c3)OCCO4)C2)CC1 (stereo unspecified) -6.55%, CN(Cc1ccc(C(F)(F)F)cc1)C(=O)[C@H]1O[C@@H](n2cnc3c(N)ncnc32)[C@H](O)[C@@H]1O 6.4%, O=C(CNCc1ccc(Cl)cc1)Nc1cccc(C(=O)O)c1 -8.08%, O=S(=O)(Nc1ccc(Oc2ncccn2)c(Cl)c1)c1ccc(F)cc1 -28.6%, O=C(COC(=O)C1CC2CCCC(C1)C2=O)NC(=O)c1ccccc1 (stereo unspecified) 14.5%, COc1ccccc1NC(=O)CSc1nnc(Cc2cccn2C)n1-c1ccc(F)cc1 17%, O=C(CCCCCn1c(=S)[nH]c2cc3c(cc2c1=O)OCO3)N1CCN(c2ccc(F)cc2)CC1 8.75%, CC(C)Cn1cnc2c(SCc3ccc(Cl)cc3)nc(N)nc21 11.7%, Cc1ccc(C)c(Cn2nnc3c(=O)[nH]c(C(=O)Nc4ccc(F)cc4)nc32)c1 6.9%, COc1ccc(C(c2nnnn2C2CCCC2)N2CCN(C/C=C/c3ccccc3)CC2)cc1 (stereo unspecified) 16.4%, COc1ccc2cc(C3=CC(=O)C[C@H](c4ccc5c(c4)OCO5)C3)ccc2c1 -45.2%, COCc1c(C(=O)N/N=C\c2cccnc2)nnn1-c1nonc1N 9.7%, O=C(COc1ccc(-n2cnnn2)cc1)Nc1ccccc1Cl 1.66%, O=C(CSc1nnnn1-c1ccc2c(c1)CCC2)Nc1ccc2c(c1)OCCO2 0.48%, Cc1cccc2sc(N(CCCN(C)C)C(=O)CCS(=O)(=O)c3ccccc3)nc12 70.2%, Cc1cc(C)c(S(=O)(=O)N2CCCC2CNC(=O)c2ccc3c(c2)OCO3)c(C)c1 (stereo unspecified) 7.24%, Cc1cc(C)nc(SC(C)C(=O)N/N=C/c2cccs2)n1 (stereo unspecified) 4.78%, CCOC(=O)C(=Cc1ccccc1)C(=O)c1ccccc1 40.1%, O=C(c1ccccc1)N1CCN(c2ccc([N+](=O)[O-])c(NCc3ccco3)c2)CC1 27.6%, CN(C)C(=O)c1ccc2c(c1)C1C3CCC(C3)C1C(c1ccccc1)N2 (stereo unspecified) -19.2%, O=C(N/N=C/c1ccccc1O)C1CCCC1 26.7%, COC(=O)C1C(=O)c2c([nH]c(C(=O)OCCSC)c2C)CC1C (stereo unspecified) -58.5%, NC(=O)C1CCN(Cc2nc3c(Br)cc(Br)cc3c(=O)[nH]2)CC1 9.29%, C=CCn1c(Oc2ccc(C(=O)OC)cc2)nc2c1c(=O)n(C)c(=O)n2C 21%, O=C(CSc1ncnc2c1nnn2Cc1ccc(F)cc1)NC1CCCC1 -2.06%, CCN(CC)CCN(C(=O)c1ccc2c(c1)CCCC2)c1nc2c(OC)cccc2s1 18.3%, O=C(CSc1nc2ccccc2c(=O)n1CCCO)N1CCc2ccccc21 3.09%, CC1(C)OC(=O)N2CCc3ccccc3C21C (stereo unspecified) -7.85%, COC(=O)Cc1ccc(OC(=O)C2CCN(S(=O)(=O)c3ccc(OC)c(OC)c3)CC2)cc1 -15.3%, Cn1cc(CN2CCCC(CO)C2)c(-c2ccc(Oc3ccccc3)cc2)n1 (stereo unspecified) 6.06%, Cc1cc(=O)oc2cc(OCC(=O)N3CCN(c4ccc(F)cc4)CC3)c(Cl)cc12 4.64%, Cc1cc(N)n2nc(-c3ccc(C(C)(C)C)cc3)cc2n1 -5.54%, CC(=O)Nc1ccc(NC(=O)C(C)OC(=O)C2CC(=O)N(CCc3ccccc3)C2)cc1 (stereo unspecified) -14.3%
